Only some compounds are listed: those with a hit (about 1.8% of all), similar ones and a draw of the others.
APP transl inh = APP translation inhibition; SH-SY5Y APP 5'UTR-luciferase reporter, luminescence; inhibition, % at 2 µM; hit rate 0.82% among 190,000; AID 1285;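 active = inhibition above a set limit, derived from the sample mean plus 3 SD, cut at about 45% in these data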
Ba/F3 V617F tox = lowers viability of Ba/F3 cells expressing EpoR and JAK2V617F. ATP luminescence. inhibition, % at 5.6 µM. hit rate 1.1% among 220,000. AID 1446;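 active = inhibition above the campaign mean plus 3 SD over all tested compounds, cut at about 24% in these data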;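 note: cytokine-independent growth of Ba/F3 cells driven by EpoR plus mutant JAK2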
IEC-6 tox = IEC-6 cytotoxicity, counter-screen for KLF5 inhibitors | luminescence viability | inhibition, % at 5 µM | hit rate 0.78% among 290,000 | AID 1825; in the data active = inhibition above about 22%
BaF3 parental = parental Ba/F3 viability inhibition as JAK2V617F counter-screen. AID 1486. hit rate 1.1% among 220,000. inhibition, % at 5.6 µM. CellTiter-Glo ATP luminescence;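 active = inhibition above a per-campaign cutoff, the mean inhibition of all tested compounds plus 3 SD, cut at about 27% in these data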
KLF5 inh = kruppel-like factor 5 inhibition; DLD-1 KLF5 promoter-luciferase reporter, luminescence; inhibition, % at 5 µM; hit rate 0.23% among 290,000; AID 1700;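 active = inhibition above a per-plate limit of that plate's mean compound inhibition plus 3 SD, cut at about 60% in these data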;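 note: higher means less KLF5 promoter-driven luciferase light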
BaF3 parental 2 = counter-screen for JAK2V617F inhibitors: parental Ba/F3 viability inhibitors; shares compounds with Ba/F3 V617F tox; CellTiter-Glo luminescence; cells kept alive by added IL-3; inhibition, % at 5.6 µM; hit rate 31% among 580; AID 1520;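 active = cell growth inhibition above the hit limit set in the earlier mutant JAK2 cell screen, cut at about 27% in these data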
JAK2V617F confrm = Ba/F3 EpoR-JAK2V617F viability loss, confirmation. inhibition, % at 5.6 µM. AID 1521. hit rate 66% among 580. CellTiter-Glo luminescence. shares compounds with Ba/F3 V617F tox;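 active = mean inhibition above the hit cutoff derived in the earlier primary screen, cut at about 25% in these data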;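 note: higher means lower luminescence from reduced cell ATP and viability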
Of the large screens only hits and unclear results are named; the others gave an inactive call (follow-up assays come after a bar, where shown).

CN(Cc1cnn(C)c1)C(=O)C1CCCCC1C(=O)O (stereo not drawn)	none
CCOc1ccccc1N1CCN(Cc2cccc(OC)c2O)CC1	Ba/F3 V617F tox 40 | BaF3 parental 2 inactive | JAK2V617F confrm inactive
CC(C)CCNC(=O)C(c1ccco1)N(CCCO)C(=O)Cn1nnc(-c2ccc(F)cc2)n1 (stereo not drawn)	Ba/F3 V617F tox 49 | BaF3 parental 2 inactive | JAK2V617F confrm inactive
Cc1ccc(C)c(-c2nc3ccc(N)cc3[nH]2)c1	Ba/F3 V617F tox 33 | BaF3 parental 2 35 | JAK2V617F confrm 54
O=C(CSc1ccc(-c2ccccc2)nn1)Nc1ccc2c(c1)OCCO2	Ba/F3 V617F tox 46 | BaF3 parental 2 inactive | JAK2V617F confrm inactive
CCOC(=O)C1CCN(C(=O)c2ccc(Cl)c(S(=O)(=O)N3CCOCC3)c2)CC1	BaF3 parental 92.4
COc1cc2c(cc1NC(=O)c1cccc([N+](=O)[O-])c1C)oc1ccccc12	Ba/F3 V617F tox 53 | BaF3 parental 2 inactive | JAK2V617F confrm inactive
COc1ccc(C(C)NC(=O)Cc2cccs2)cc1OC (stereo not drawn)	none (no result: APP transl inh, Ba/F3 V617F tox, BaF3 parental)
COc1ccc(-n2nnnc2SCC(=O)c2ccc(O)c(O)c2)cc1	Ba/F3 V617F tox 52.3 | BaF3 parental 2 inactive | JAK2V617F confrm 79.2
CCC(=O)OCC(=O)N=c1sccn1Cc1ccccc1Cl	none (no result: APP transl inh, Ba/F3 V617F tox, BaF3 parental)
CC1CCCN(CCCNC(=O)c2ccc3c(c2)N(Cc2ccccc2F)C(=O)c2ccccc2S3(=O)=O)C1 (stereo not drawn)	none (no result: APP transl inh, Ba/F3 V617F tox, BaF3 parental)
O=C(c1ccccc1)N1CCN(CC(O)Cn2ccc3ccccc32)CC1 (stereo not drawn)	none (no result: APP transl inh)
COc1ccc2c(c1)sc1nc(=O)ccn12	none (no result: APP transl inh, Ba/F3 V617F tox, BaF3 parental)
N#Cc1c(NCCN)nc(NCc2ccccc2)c2c1CCN(Cc1ccccc1)C2	none
COc1ccc(C(=O)NCCc2nnc3ccc(SCC(=O)N4CCCCC4)nn23)cc1	none (no result: APP transl inh, Ba/F3 V617F tox, BaF3 parental)
Cc1cc(C)nc(SC2=CS(=O)(=O)c3ccccc32)n1	none
Cc1ccccc1Nc1nc(N)nc(CCl)n1	Ba/F3 V617F tox 37 (no result: APP transl inh) | BaF3 parental 2 inactive | JAK2V617F confrm inactive
CCOc1cc(N2CCOCC2)c(OCC)cc1NC(=O)CCS(=O)(=O)c1ccc(Cl)cc1	none
O=C1CCCN1CCC(=O)N1CCCC(Nc2ccc(F)c(F)c2)C1 (stereo not drawn)	none (no result: APP transl inh, Ba/F3 V617F tox, BaF3 parental)
COc1cccc(NC(=S)N2CCn3c(nc4ccccc43)C2)c1	none
O=C(CCOc1ccccc1)N1CCN(c2ccc(O)cc2)CC1	Ba/F3 V617F tox 24.5 (no result: APP transl inh) | BaF3 parental 2 inactive | JAK2V617F confrm inactive
CCOC(=O)C(C)Oc1cccc2c(=O)n(CC(=O)NCc3ccc(F)cc3)ccc12 (stereo not drawn)	Ba/F3 V617F tox 29 (no result: APP transl inh) | BaF3 parental 2 62 | JAK2V617F confrm 97
Cc1ccc(S(=O)(=O)NCC(=O)NCc2ccncc2)cc1	none
O=C(O)/C=C\C(=O)Nc1ccccc1C#Cc1ccc(Br)cc1	Ba/F3 V617F tox 36 | BaF3 parental 2 inactive | JAK2V617F confrm inactive
COC(=O)COc1cccc2c(=O)n(CC(=O)NCc3ccc(F)cc3)ccc12	APP transl inh 73, Ba/F3 V617F tox 74 | BaF3 parental 2 inactive | JAK2V617F confrm 86
O=S(=O)(CCSc1nc2ccccc2s1)c1nc2ccccc2s1	Ba/F3 V617F tox 40 | BaF3 parental 2 36 | JAK2V617F confrm 100
COc1cccc(C(=O)COc2cccc(NC(=O)c3cccc([N+](=O)[O-])c3)c2)c1	Ba/F3 V617F tox 42 | BaF3 parental 2 inactive | JAK2V617F confrm inactive
O=C(COc1ccc2ccccc2c1)Nc1ccc2c3c(cccc13)CC2	none
COc1ccc(-c2cc(C(=O)O)nc3ccc4ccccc4c23)cc1OC	none
CC(=O)c1ccc(Sc2nnnn2-c2ccccc2)c([N+](=O)[O-])c1	Ba/F3 V617F tox 44 | BaF3 parental 2 inactive | JAK2V617F confrm 83
C/C(=N\NC(=O)C1CCCN(S(=O)(=O)c2ccccc2)C1)c1ccncc1 (stereo not drawn)	none
CCc1ccc(NC(=O)c2noc3c2CCc2ccccc2-3)cc1	Ba/F3 V617F tox 61.5 | BaF3 parental 2 inactive | JAK2V617F confrm inactive
COc1ccccc1NC(=O)CC(=O)CSc1nnc(-c2ccc(C)cc2)n1-c1ccccc1	none
CC1(C)Cc2nc3sc4c(SCC(=O)NCc5ccco5)ncnc4c3cc2CO1	Ba/F3 V617F tox 72 | BaF3 parental 2 62 | JAK2V617F confrm 90
Cc1cc(Sc2nnc(/N=C/N(C)C)s2)c2ccccc2n1	Ba/F3 V617F tox 90.4, BaF3 parental 73.3 (no result: APP transl inh)
CC(=O)C1=C(O)CC(C)(C)CC1=NCCc1nc2ccccc2[nH]1	Ba/F3 V617F tox 102 | BaF3 parental 2 inactive | JAK2V617F confrm inactive
COC(=O)C(C(=O)OC)C(C)C(C(=O)OC)C(=O)OC	Ba/F3 V617F tox 61 | BaF3 parental 2 inactive | JAK2V617F confrm inactive
Nc1ccc2nc(-c3cc(Cl)c(N)c(Cl)c3)[nH]c2c1	Ba/F3 V617F tox 24 | BaF3 parental 2 31 | JAK2V617F confrm 53
COc1ccc(-c2cc(-c3cc(C)ccc3O)[nH]n2)cc1	Ba/F3 V617F tox 32 | BaF3 parental 2 inactive | JAK2V617F confrm 80
Cc1ccc(-c2ccc(CCC(=O)O)n2NC(=O)c2ccc([N+](=O)[O-])cc2)cc1	none
Cc1ccc(Cl)cc1NC(=O)NCc1cccnc1	none (no result: APP transl inh, Ba/F3 V617F tox, BaF3 parental)
COc1ccccc1CCC(=O)N(Cc1ccccc1)c1c(N)n(Cc2ccccc2)c(=O)[nH]c1=O	none (no result: APP transl inh, Ba/F3 V617F tox, BaF3 parental)
COc1ccccc1N1CCN(CCCCOc2c(OC)cccc2OC)CC1	none (no result: APP transl inh, Ba/F3 V617F tox, BaF3 parental)
CCS(=O)(=O)CCSc1nc2ccccc2s1	none
O=C(CSc1nnc(Cc2ccccc2)o1)N1CCc2ccccc21	none
CCc1ccccc1NC(=O)C1=CC(c2ccc(OC)c(OC)c2)=NS(=O)(=O)N1C	none (no result: APP transl inh, Ba/F3 V617F tox, BaF3 parental)
CCOC(=O)CSc1nnc(NC(=O)c2ccc3c(c2)OCO3)s1	none (no result: APP transl inh, Ba/F3 V617F tox, BaF3 parental)
Cc1ccc(C(=O)NCc2ccco2)c(C)c1	none (no result: APP transl inh, Ba/F3 V617F tox, BaF3 parental)
CC(=O)Oc1ccc(Cl)cc1/C=C/c1cc(OC(C)=O)c2ccccc2n1	Ba/F3 V617F tox 24 | BaF3 parental 2 30 | JAK2V617F confrm 48
Cc1ccc(C(=O)N/N=C\c2ccccc2[N+](=O)[O-])cn1	none
Nc1nnc(Sc2ccc(Cl)cc2[N+](=O)[O-])s1	Ba/F3 V617F tox 65 | BaF3 parental 2 inactive | JAK2V617F confrm inactive
O=C(Cc1cccc2ccccc12)N/N=C/c1ccc(Sc2cccc3cccnc23)o1	APP transl inh 54
Oc1ccc(/C=N/Nc2nccnc2Cl)c(O)c1	Ba/F3 V617F tox 32 (no result: APP transl inh) | BaF3 parental 2 71 | JAK2V617F confrm 91
Cc1ccc(C(=O)c2cccc(N)c2)cc1C	APP transl inh 49
Cc1cc(C)c2nc(SCC(=O)N3CC(=O)Nc4ccccc43)c(C#N)cc2c1	APP transl inh 96, Ba/F3 V617F tox 67 | BaF3 parental 2 97 | JAK2V617F confrm 99
COc1cccc(-c2ccc(SCC(=O)N3CCc4ccccc43)nn2)c1	none
Cc1cc[n+](C(C)C(=O)c2ccc(Cl)cc2)cc1 (stereo not drawn)	none (no result: APP transl inh, Ba/F3 V617F tox, BaF3 parental)
